# In all, about 33,000 sequences were measured (“E-score (-0.5 to 0.5)”: median about -0.04, highest 2% from about 0.36 on). Many of the other results were omitted from the sample, so the highest values are more common in it than they were.
# Biological target: T1, Hmlalpha2 (UniProt P0CY09)
# T1 sequence: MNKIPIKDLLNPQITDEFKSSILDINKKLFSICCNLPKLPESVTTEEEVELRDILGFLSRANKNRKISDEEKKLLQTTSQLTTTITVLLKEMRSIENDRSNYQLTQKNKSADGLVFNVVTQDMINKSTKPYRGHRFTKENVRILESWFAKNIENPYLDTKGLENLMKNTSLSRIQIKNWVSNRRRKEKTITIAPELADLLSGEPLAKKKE
# Assay: PBM E-score (8-mer binding enrichment) (E-score (-0.5 to 0.5)); higher = stronger / more preferred TF binding
# Conditions: protein concentration: 200 nM; construct: GST-full length
# Experimental: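 Universal 'all 10-mer' protein binding microarrays (Agilent AMADID 015681) probed with GST-tagged S. cerevisiae TFs (full-length or DBD) made by in vitro transcription/translation (PURExpress), about 100-200 nM. Bound TF was detected with fluorescent anti-GST. Each ungapped 8-mer (which stands for itself and its reverse complement) is scored by the PBM enrichment score (E-score), a modified Wilcoxon-Mann-Whitney statistic from -0.5 to +0.5, computed with the Universal PBM Analysis Suite. Scale: above 0.35 generally sequence-specific binding.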
row,Sequence,PBM E-score
1,ATGCGTAA,0.375
2,ACATGTTG,0.45
3,AGACTCAT,-0.0539
4,CCCAATCC,-0.281
5,ATTTAGCC,0.0155
6,GTTGCACA,0.0871
7,AAATGTAA,0.394
8,GTTTACTA,0.356
9,AACATGGA,0.346
10,AATCAACA,0.37
11,AAATACAA,0.347
12,ATACCTGA,0.0295
13,GGTGTACA,0.211
14,ACCATGGT,-0.0519
15,ACACGACC,0.396
16,CCATGACA,0.0453
17,GATTTACC,0.18
18,ATAACATC,0.327
19,GTTGTAGA,0.325
20,GTGAAGAA,0.181
21,AAATACGT,0.246
22,ATCCTAAT,-0.0163
23,AATGTACC,0.166
24,CGATGGAC,0.0281
25,TCTATACA,0.209

row,Sequence,PBM E-score
1,ACGTGTTG,0.415
2,CGTATGTA,0.356
3,CGCTGATC,-0.177
4,GGGTGTTA,0.195
5,GTTACGTA,0.293
6,AAGCGTGT,0.371
7,ACACGGTG,0.392
8,GGAAGGTA,-0.132
9,GCATTAGA,0.0569
10,GATGTAGA,0.314
11,ATCAACAG,0.136
12,CTATGGAC,-0.125
13,GGCGGTGA,-0.163
14,ATTACGCC,0.187
15,CACCGACG,0.00164
16,ACTCGACA,0.203
17,ACATTACT,0.303
18,CTTATGCA,0.135
19,ACATGAAA,0.302
20,AACACACT,0.313
21,CTTTGGTC,-0.0966
22,CATGTCGA,0.386
23,CCACACGG,-0.0191
24,TCTTAAGA,-0.132
25,ACACAGCC,0.317

row,Sequence,PBM E-score
1,GAACATGC,0.272
2,ACTACACT,0.253
3,AAGTAACA,0.245
4,ACACGGTC,0.397
5,GGCGTATA,0.106
6,CTTCATTC,-0.149
7,ACGTGTGC,0.172
8,GAGGCTAC,-0.193
9,ACGTAATG,0.408
10,CGCGGCCC,-0.135
11,CCATGTCC,-0.00972
12,ATGTACAC,0.43
13,GGCGGTCA,-0.283
14,ACTCCTCC,-0.17
15,CGGGTCCA,-0.262
16,CAAAATTC,0.15
17,AAGTAAAT,0.341
18,GTGTTAAC,0.462
19,CTTGTTAC,0.274
20,CCTATTCA,-0.319
21,CCCTTAGA,-0.353
22,AAGCATGC,0.117
23,AAACGTAT,0.278
24,CTATGTGA,0.172
25,CCATCTAC,0.0186

row,Sequence,PBM E-score
1,TTACATAA,0.474
2,GGTATGCA,-0.0286
3,GCTGGGAC,-0.263
4,ACCCCTAT,-0.208
5,ATTATGTC,0.164
6,CTCTACGC,0.0772
7,CTTACACA,0.408
8,ATTGCCCC,-0.315
9,GGCAGTTA,0.0486
10,TATCTGGA,-0.16
11,AGTATACA,0.322
12,CGTTGAAA,0.0902
13,ATGTTGAC,0.356
14,GATTGTAA,0.247
15,CATTACTA,0.225
16,AGTACAAG,0.267
17,CATACCGG,-0.154
18,ACAATTAA,0.214
19,ATGAAGAC,0.028
20,GTTATCCA,0.0731
21,AAATGCCG,-0.02
22,ACATGAGT,0.364
23,AGAATCTG,-0.187
24,AGTGTGTA,0.395
25,CCGCGTAC,0.266

row,Sequence,PBM E-score
1,GGCTTGAC,-0.093
2,ACATGATA,0.435
3,GATCTAAC,0.0316
4,CCGGTTTA,0.0123
5,CCTGTGAA,0.0484
6,CGGTAAAG,0.00317
7,ATACGTAG,0.257
8,AAGGAGCA,-0.237
9,AACCATGA,0.149
10,AGTACACT,0.074
11,ATACACAC,0.429
12,AAACGGGT,0.153
13,CTTTACGC,0.42
14,ACATATTG,0.142
15,CTGTTAAA,0.258
16,AGTGAACA,0.154
17,AGTAGAAA,0.124
18,AACAACAC,0.375
19,CGTAAGTC,0.0646
20,CATTACAG,0.326
21,ACACGTGA,0.318
22,AACACGAC,0.424
23,AATATTAT,0.189
24,AGCTTGTC,0.133
25,GATGAAGC,-0.157

row,Sequence,PBM E-score
1,CTCAACAC,0.382
2,ATGTATAC,0.435
3,TGCAGCAA,-0.0391
4,ACTAAACA,0.196
5,AGTGCAAT,0.00712
6,ATTTACCA,0.21
7,CATTACAC,0.474
8,ACCCTAAT,-0.101
9,CAAAGGAG,-0.0938
10,CTGTTTAA,0.11
11,TCAGGAGA,-0.123
12,GATGTAAA,0.433
13,TACATGTA,0.479
14,ATTTTACC,0.188
15,ATTGGTAG,0.0446
16,CTTTAAAC,0.153
17,ATGTTAAT,0.447
18,AAACTGGG,-0.278
19,TTCTTCAA,0.0864
20,GTACATGA,0.426
21,GTTGTAAA,0.385
22,ACGCGTAA,0.394
23,AATCTGTA,0.186
24,GCTTTAAA,0.095
25,AAATGTTA,0.33

row,Sequence,PBM E-score
1,GGTATGGA,-0.18
2,ACACGGGA,0.371
3,ACGCGTTA,0.342
4,ACTTTACC,0.151
5,ACAGAAAT,0.107
6,CGCGTTAC,0.212
7,ACCTGCAG,-0.0825
8,ATCACGCG,0.144
9,ATTAAAAA,0.249
10,CGTAATTA,0.389
11,ATGCGTTG,0.205
12,ACATGAAC,0.366
13,ACTGTAAA,0.222
14,ATGTTTGC,0.166
15,ACACGGGG,0.3
16,CATACACA,0.336
17,ATCATGCG,-0.0811
18,CCTGTAGA,0.0876
19,ACTTTCGG,-0.0932
20,GACATGCC,0.212
21,CATGTGGA,0.144
22,ATGTTACG,0.351

# Source: the supplement of paper PMC3334620
